From PubChem BioAssay
Sampled rows, rich in hits. Any-hit rate of the full collection: about 1.9%.
PrPC TRFRET: cell surface PrPC inhibition, primary TR-FRET screen; P04156; TR-FRET read-out; inhibition, % at 13.8 µM; hit rate 0.43% among 370,000; AID 720596; in the data active means inhibition above about 24%; further: 0% = median of the test wells and 100% = reference compound wells
PfHsp40 yeast: compounds rescuing yeast from Plasmodium falciparum HSP40 toxicity; S. cerevisiae expressing PfHsp40, growth rescue, ATP luminescence; growth rescue, % at 12.5 µM; hit rate 0.68% among 340,000; AID 504582; in the data active means growth rescue above about 28%, passing the limit was not always enough;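 further: yeast W303a lacking pdr1 and pdr3 grown in galactose medium; growth measured after three days at 30 °C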
BJeLR viability: kills HRASV12-expressing BJeLR cells; hit rate 0.17% among 300,000; BJeLR (HRASV12) viability, CellTiter-Glo ATP luminescence, 48 h; inhibition, % (concentration not given with the values); in the data active means inhibition above about 50%
PriA SSB inh: blocks PriA binding to SSB C-terminal tail; AlphaScreen SSBct-PriA binding, biotinylated peptide; inhibition, % at 33 µM; hit rate 0.6% among 430,000; in the data active means inhibition mostly above about 37%, no sharp cut-off; inactive means mostly below about 20%;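 further: plate controls were negative control peptide for no effect and reference peptide for full effect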
RecA intein inh: Mtb RecA intein splicing inhibition | hit rate 0.75% among 290,000 | inhibition, % (concentration not given with the values) | cell-free RecA intein splicing, fluorescence | AID 2221; in the data active means inhibition above about 30%;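 further: 0% = vehicle wells and 100% = reference inhibitor control wells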
Target sequence (P9WHJ3 whole entry, looked up): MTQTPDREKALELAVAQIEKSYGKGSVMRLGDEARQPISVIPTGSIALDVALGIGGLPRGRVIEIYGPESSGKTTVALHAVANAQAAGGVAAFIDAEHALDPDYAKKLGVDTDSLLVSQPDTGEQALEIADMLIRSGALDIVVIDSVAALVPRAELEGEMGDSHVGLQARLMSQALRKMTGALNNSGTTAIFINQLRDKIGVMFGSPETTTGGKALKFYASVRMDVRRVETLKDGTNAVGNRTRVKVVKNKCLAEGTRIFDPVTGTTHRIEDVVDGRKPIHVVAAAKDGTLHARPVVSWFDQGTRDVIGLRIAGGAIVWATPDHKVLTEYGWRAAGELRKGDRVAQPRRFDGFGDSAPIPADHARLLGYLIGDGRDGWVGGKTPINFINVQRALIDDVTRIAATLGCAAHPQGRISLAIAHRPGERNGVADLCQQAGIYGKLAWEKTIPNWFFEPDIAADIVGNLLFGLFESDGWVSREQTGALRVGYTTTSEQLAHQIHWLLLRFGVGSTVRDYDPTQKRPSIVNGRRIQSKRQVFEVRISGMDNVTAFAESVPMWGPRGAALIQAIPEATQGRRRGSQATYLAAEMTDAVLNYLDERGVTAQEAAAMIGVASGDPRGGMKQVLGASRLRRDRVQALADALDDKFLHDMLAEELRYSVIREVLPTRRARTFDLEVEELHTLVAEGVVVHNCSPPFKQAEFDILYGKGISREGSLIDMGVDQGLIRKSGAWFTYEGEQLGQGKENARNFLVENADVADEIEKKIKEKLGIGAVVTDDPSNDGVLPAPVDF
PrP 5UTR inh: inhibition of PrP 5' UTR reporter expression; cell-based PrP 5' UTR mRNA reporter, plate reader; hit rate 0.35% among 340,000; inhibition, % (concentration not given with the values); in the data active means inhibition above about 52%; further: 0 = median of the neutral control wells
PrPC confirm: cell surface PrPC inhibition, TR-FRET confirmation | shares compounds with PrPC TRFRET | cell surface PrPC level | inhibition, % at 13.8 µM | hit rate 65% among 1,500 | AID 743200; in the data active means inhibition above about 25%
LD9 tox: counter-screen for PrPc inhibitors: cytotoxicity in LD9 cells; shares compounds with PrPC TRFRET; luminescence viability; inhibition, % at 13.8 µM; hit rate 29% among 1,500; in the data active means inhibition above about 9.5%
Active calls of the source: *; ? = inconclusive; / = no result given.

SMILES	PrPC TRFRET	PfHsp40 yeast	BJeLR viability	PriA SSB inh	RecA intein inh	PrP 5UTR inh	PrPC confirm	LD9 tox
Cc1cccc(NC(=O)CCC2CCN(C(=O)C3CC=CCC3)CC2)c1 (stereo unspecified)	-2.0	0.5	-0.2	-4.5	-4.5	-14.8	/	/
COc1ccc(-c2ccc(=O)n(Cc3nc(-c4cccs4)no3)n2)cc1	/	/	/	4.0	/	/	/	/
CN(C)c1ccc(C(=O)Nc2nnc(-c3cc(Cl)ccc3Cl)o2)cc1	/	/	/	-19.0	/	/	/	/
CCCn1c(=NC(=O)c2ccc(Cl)s2)sc2c(C)ccc(OC)c21	/	/	/	-12.0	/	/	/	/
CC(=NNC(=S)NCCc1ccccc1)c1cccs1	/	/	/	7.9	/	/	/	/
Cc1ccc(NS(=O)(=O)c2ccc(Cl)c(C(=O)Nc3ccccc3-c3nc4ccccc4[nH]3)c2)cc1C	25.6*	-0.9	-20.9	6.3	-2.5	-2.0	16.5	-2.9
O=C(O)c1ccccc1C(=O)c1cccc2c(Br)cccc12	59.8*	1.5	/	-8.1	/	-33.1	91.1*	-5.8
COc1ccc(OC)c(-c2csc(NC(=O)CCc3ccccc3)n2)c1	/	/	/	11.0	/	/	/	/
CC(C)Oc1ccc(C(=O)Nc2nnc(SCC(=O)N3CCCC3)s2)cc1	/	/	/	-12.0	/	/	/	/
COc1ccc(-c2cnc(SCC(=O)Nc3ccc4c(c3)OCO4)n2Cc2ccco2)cc1	25.2*	?	6.0	10.1	18.6	-9.5	19.0	9.3*
O=C(c1ccc(CSc2nc3ccncc3[nH]2)cc1)N1CCN(c2cccc(Cl)c2)CC1	30.7*	-0.6	8.2	19.6	10.3	-4.5	40.0*	9.4*
CCN(CC)c1ccc(C=NNc2nc3ccccc3[nH]2)cc1	/	/	/	52.3	/	/	/	/
Cc1n[nH]c(=S)c2nn(-c3ccccc3F)c(C)c12	45.8*	0.2	2.5	-10.7	-1.3	2.7	67.8*	3.0
CCOC(=O)Cn1c(=NC(=O)c2cccs2)sc2cc3c(cc21)OCO3	/	/	/	-8.0	/	/	/	/
CCN(CC)CC(=O)NN=C(c1ccccc1)c1ccccc1	3.4	-0.1	-1.6	-4.3	0.7	5.0	/	/
CCOC(=O)CSc1ccc2ccccc2n1	28.4*	2.2	-8.3	-24.8	-0.1	-10.2	60.8*	-7.1
CC(=O)N1CCC(C(=O)NC2CCCc3c2cnn3-c2cc(F)cc(F)c2)CC1 (stereo unspecified)	84.8*	-0.3	-3.6	-17.7	-0.2	14.4	0.0	-6.2
Cc1ccc(Cn2c(Cc3ccccc3)nc3ccccc32)cc1	76.5*	22.2	3.0	-8.4	6.2	-13.2	17.6	-3.8
COc1ccc(Nc2nc(NCC3CCCO3)c3ccccc3n2)c(OC)c1 (stereo unspecified)	1.2	-0.3	-3.3	3.0	4.5	-10.0	/	/
O=C(CSc1nnc2ccc(-c3ccco3)nn12)c1ccc(F)cc1	/	/	/	4.0	/	/	/	/
Cc1ccc(S(=O)(=O)c2ncccc2[N+](=O)[O-])cc1	70.7*	-0.9	5.3	-0.8	10.6	-3.9	54.6*	97.7*
O=[N+]([O-])c1ccc(N/N=C2\CC3CC=CC23)c([N+](=O)[O-])c1 (stereo unspecified)	-13.7	1.2	1.3	/	11.2	-23.3	/	/
CC(=O)c1sc(NC(=O)CCOc2ccccc2)nc1C	35.5*	-1.1	10.2	-6.0	0.0	-18.7	40.8*	-6.3
O=C(c1ccco1)N1CCC(Cn2cccn2)CC1	/	/	/	-14.0	/	/	/	/
O=C(Nc1cccc(Cl)c1)Nc1ccc2c(c1)OCO2	31.5*	0.1	-20.1	12.3	-1.0	-95.3	31.2*	-3.0
CC1OC(CC(=O)O)CC2=C1C(=O)c1c(O)cccc1C2=O (stereo unspecified)	71.1*	-7.5	/	2.6	/	46.2	86.1*	97.9*
